PubChem BioAssay

How the values were obtained:
[1] = system: Botulinum neurotoxin type F light chain protease (Clostridium botulinum); assay: Botulinum neurotoxin type F light chain protease inhibition, multiplex microsphere flow cytometry, validation set (AID 588459); settings: multiplex microsphere protease substrate cleavage assay, at 10 µM, hits give high values
[2] = molecular target: Botulinum neurotoxin type A (Clostridium botulinum) (UniProt P0DPI0); assay: BoNT/A light chain protease inhibitors, biochemical, multiplex microsphere flow cytometry, validation set (AID 588460); settings: at 10 µM, hits give high values
[3] = molecular target: Lethal factor (Bacillus anthracis) (UniProt P15917); assay: Lethal factor protease inhibitors, Bacillus anthracis, multiplex microsphere cleavage assay, validation set (AID 588461); settings: flow cytometry, at 10 µM, hits give high values

Measured: inhibition

Chain of Botulinum neurotoxin type A (Clostridium botulinum) (P0DPI0 whole entry, looked up): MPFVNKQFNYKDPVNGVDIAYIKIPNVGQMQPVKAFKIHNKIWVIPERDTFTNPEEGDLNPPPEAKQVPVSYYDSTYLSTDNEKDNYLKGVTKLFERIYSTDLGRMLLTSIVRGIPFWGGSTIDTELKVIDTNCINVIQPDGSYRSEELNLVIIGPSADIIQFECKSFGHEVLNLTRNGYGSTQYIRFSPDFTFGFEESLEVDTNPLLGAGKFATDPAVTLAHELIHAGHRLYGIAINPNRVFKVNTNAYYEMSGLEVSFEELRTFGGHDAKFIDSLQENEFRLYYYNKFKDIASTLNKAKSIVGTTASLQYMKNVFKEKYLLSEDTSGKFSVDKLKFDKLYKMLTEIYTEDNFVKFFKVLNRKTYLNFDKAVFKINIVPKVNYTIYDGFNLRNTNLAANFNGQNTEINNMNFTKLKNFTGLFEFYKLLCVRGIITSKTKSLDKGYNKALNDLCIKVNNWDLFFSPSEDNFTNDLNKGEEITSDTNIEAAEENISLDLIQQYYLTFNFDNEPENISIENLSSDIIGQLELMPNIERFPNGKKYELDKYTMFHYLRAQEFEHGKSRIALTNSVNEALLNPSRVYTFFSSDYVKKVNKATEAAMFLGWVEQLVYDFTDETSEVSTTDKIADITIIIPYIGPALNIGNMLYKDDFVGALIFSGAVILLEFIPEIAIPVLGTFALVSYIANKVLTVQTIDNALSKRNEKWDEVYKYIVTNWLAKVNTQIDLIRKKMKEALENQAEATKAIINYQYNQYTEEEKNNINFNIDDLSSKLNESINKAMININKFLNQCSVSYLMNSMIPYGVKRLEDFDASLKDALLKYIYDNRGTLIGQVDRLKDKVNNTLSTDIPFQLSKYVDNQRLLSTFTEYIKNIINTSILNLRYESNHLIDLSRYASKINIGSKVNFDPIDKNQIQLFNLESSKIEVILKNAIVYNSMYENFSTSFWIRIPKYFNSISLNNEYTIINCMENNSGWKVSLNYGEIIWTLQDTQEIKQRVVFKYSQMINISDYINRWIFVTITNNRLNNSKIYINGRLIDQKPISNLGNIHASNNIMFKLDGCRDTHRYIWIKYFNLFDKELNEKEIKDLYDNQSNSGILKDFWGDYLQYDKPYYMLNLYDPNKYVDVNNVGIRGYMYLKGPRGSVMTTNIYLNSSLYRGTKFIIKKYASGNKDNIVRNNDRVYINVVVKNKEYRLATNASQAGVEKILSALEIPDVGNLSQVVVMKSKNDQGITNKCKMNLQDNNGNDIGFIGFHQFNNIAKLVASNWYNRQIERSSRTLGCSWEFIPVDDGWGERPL
Chain of Lethal factor (Bacillus anthracis) (P15917 whole entry, looked up): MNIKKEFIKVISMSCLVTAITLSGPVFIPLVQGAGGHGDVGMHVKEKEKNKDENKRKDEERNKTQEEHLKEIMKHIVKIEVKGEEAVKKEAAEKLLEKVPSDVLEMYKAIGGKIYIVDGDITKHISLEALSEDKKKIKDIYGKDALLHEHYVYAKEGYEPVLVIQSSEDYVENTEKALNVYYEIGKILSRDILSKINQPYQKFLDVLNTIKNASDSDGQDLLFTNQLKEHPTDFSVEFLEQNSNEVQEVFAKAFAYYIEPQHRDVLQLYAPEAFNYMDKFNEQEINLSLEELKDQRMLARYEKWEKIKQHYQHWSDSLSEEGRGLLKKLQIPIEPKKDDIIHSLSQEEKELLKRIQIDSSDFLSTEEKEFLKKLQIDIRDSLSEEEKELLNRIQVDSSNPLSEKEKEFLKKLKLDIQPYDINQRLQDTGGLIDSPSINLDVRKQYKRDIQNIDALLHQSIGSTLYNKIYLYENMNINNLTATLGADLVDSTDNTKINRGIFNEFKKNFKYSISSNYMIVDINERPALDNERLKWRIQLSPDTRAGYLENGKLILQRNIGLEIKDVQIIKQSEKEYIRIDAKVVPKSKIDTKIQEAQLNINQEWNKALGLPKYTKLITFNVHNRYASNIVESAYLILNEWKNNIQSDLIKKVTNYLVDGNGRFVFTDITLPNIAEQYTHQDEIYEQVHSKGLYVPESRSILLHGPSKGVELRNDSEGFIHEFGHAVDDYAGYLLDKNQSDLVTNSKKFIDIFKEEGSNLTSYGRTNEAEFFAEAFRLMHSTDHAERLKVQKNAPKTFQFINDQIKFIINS

COc1ccc(C(=O)/C=C/c2ccc(OC(=O)c3cc(OC)c(OC)c(OC)c3)cc2)cc1
inactive: [1] 2.9% | [2] 0.3% | [3] -5%

COc1ccc2cc(C(=O)Nc3ccc(S(N)(=O)=O)cc3)sc(=O)c2c1OC
inactive: [1] 4.2% | [2] 0.6% | [3] 1.5%

CC1=C(/C=C/C(C)=C/C=C/C(C)=C/C(=O)O)C(C)(C)CCC1
inactive: [1] 0.8% | [2] -0.1% | [3] 0.4%

COc1cc2c(cc1OC)C1(CCCC1)CNC2c1cccc([N+](=O)[O-])c1 (configuration not stated)
inactive: [1] 1% | [2] 0.1% | [3] -9.4%

COc1ccc([C@H]2[C@H](C(=O)OC(C)(C)C)N3N=Cc4ccccc4C3C23C(=O)c2ccccc2C3=O)cc1OC (some centres not stated)
inactive: [1] -0.2% | [2] 0.5% | [3] -5.5%

COc1ccc(C(=O)Nc2nc3ccccc3c(=O)[nH]2)cc1
inactive: [1] -3.3% | [2] -2.3% | [3] -0.8%

COC1(C)CC2C(CC1OC(=O)c1cc([N+](=O)[O-])cc([N+](=O)[O-])c1)C2(C)C (configuration not stated)
inactive: [1] -3.2% | [2] -0.5% | [3] -5.5%

CC(NC(=O)c1cccnc1)C(=O)O (configuration not stated)
inactive: [1] -0.3% | [2] -0.4% | [3] -4.7%

OC[C@@H](O)[C@@H](O[C@H]1O[C@H](CO)[C@@H](O)[C@H](O)[C@H]1O)[C@H](O)[C@@H](O)CO
inactive: [1] 3.7% | [2] 0.6% | [3] 3.8%

Cc1ccc2c(c1)c1c(n2C)C(=O)CCC1
inactive: [1] -1.5% | [2] -1% | [3] 3.3%

CCN1C(=O)C(CC(=O)Nc2ccc(F)cc2)N(Cc2ccco2)C1=S (configuration not stated)
inactive: [1] -2.9% | [2] -2.8% | [3] -7.4%

COc1ccc2[nH]c(=O)c(CNC3CCCCC3)cc2c1
inactive: [1] -1.7% | [2] 0.9% | [3] -0.1%

CC1(C)CC(=O)C2=C(C1)c1c(ccc3ccccc13)NC2c1ccco1 (configuration not stated)
inactive: [1] 1.8% | [2] 1.1% | [3] 3.8%

COC(=O)c1[nH]c2ccccc2c1NC(=O)CN1CCN(C/C=C/c2ccccc2)CC1
inactive: [1] -2.6% | [2] -1.4% | [3] -4.7%

CCCCOC(=O)c1ccc(N)cc1
inactive: [1] 3.6% | [2] -1.1% | [3] 2.2%

CCCCNc1ccc(C(=O)OCCN(C)C)cc1
inactive: [1] 0.2% | [2] 0.4% | [3] 2.7%

CC1/C(=C\c2ccc(Cl)cc2)C(=O)C2CC1C2(C)C (configuration not stated)
inactive: [1] 5.2% | [2] 0.2% | [3] -9.7%

CC(=O)NS(=O)(=O)c1ccc(N)cc1
inactive: [1] 0.7% | [2] 1% | [3] 4.5%

O=C(CCCC(=O)OCC1CCCO1)OCC1CCCO1 (configuration not stated)
inactive: [1] 1.9% | [2] -0.9% | [3] -1.6%

COc1ccc(C2C(C(=O)c3ccco3)=C(O)C(=O)N2CC2CCCO2)cc1 (configuration not stated)
inactive: [1] 1.3% | [2] 0.2% | [3] -4.2%

CCc1c(C)c2ccc(OCC(=O)OC(C)C)c(C)c2oc1=O
inactive: [1] -1.9% | [2] -0.4% | [3] -1.3%

C#CCN(C)Cc1ccccc1
inactive: [1] 2.5% | [2] -0.5% | [3] -2.8%

Oc1ccccc1OCCOc1ccccc1OCCOc1ccccc1O
inactive: [1] 6.5% | [2] 0.7% | [3] -0.4%

CC(C)CC(=O)NC(NC(=O)CC(C)C)c1cccc([N+](=O)[O-])c1
inactive: [1] 1.7% | [2] -0.3% | [3] 3.9%

COc1ccc2c(c1)C(=O)CC(c1ccccc1F)O2 (configuration not stated)
inactive: [1] 1.4% | [2] -0.4% | [3] -0.9%

CCc1cccc(OC2OC(CO)C(O)C(O)C2NC(C)=O)c1 (configuration not stated)
inactive: [1] -0.7% | [2] -0.7% | [3] -4.6%

COC(=O)c1ccc(NC(=O)c2ccccc2SC)cc1
inactive: [1] -4.7% | [2] -0.2% | [3] -5.4%

COc1cccc(C2CCCN2Cc2nc(CCC(C)C)no2)c1 (configuration not stated)
inactive: [1] -2.5% | [2] -0.8% | [3] -7.6%

CCCCC(=O)O[C@]1(C(=O)CO)CC[C@H]2[C@@H]3CCC4=CC(=O)CC[C@]4(C)[C@H]3[C@@H](O)C[C@@]21C
inactive: [1] -3.5% | [2] -0.5% | [3] -2.1%
